For orientation: AC50 means the concentration at which the activity in the assay is half-maximal.

Where “and” joins values, the source holds several entries; their conditions need not be identical. Equal entries are not always repeated. The whole screen tested about 16,000 compounds, of which about 2,600 (16%) were called active. Another 20% or so got no clear call; they are omitted. A selection follows. A number with no mark means an inactive call. Calls follow the shape of the dose curve; as a rule, active = well fitted curve in the direction sought with a large enough effect; inconclusive = small, poorly fitted or top-dose-only effect, or effect the other way; inactive = no such curve, though single readings can be large or run the other way.
% is scaled to controls: 0 for no effect and ±100 for the full control effect.

The assay deals with Cytochrome P450 2D6 (Homo sapiens) (UniProt P10635). Briefly: Cytochrome panel assay with activity outcomes. The following applies: recombinant CYP, pro-luciferin dealkylation, luminescence, p450-cyp2d6; series mostly up to 57.1 µM; activity, negative = inhibition: at the top concentration.
Chain of Cytochrome P450 2D6 (Homo sapiens) (P10635 whole entry, looked up): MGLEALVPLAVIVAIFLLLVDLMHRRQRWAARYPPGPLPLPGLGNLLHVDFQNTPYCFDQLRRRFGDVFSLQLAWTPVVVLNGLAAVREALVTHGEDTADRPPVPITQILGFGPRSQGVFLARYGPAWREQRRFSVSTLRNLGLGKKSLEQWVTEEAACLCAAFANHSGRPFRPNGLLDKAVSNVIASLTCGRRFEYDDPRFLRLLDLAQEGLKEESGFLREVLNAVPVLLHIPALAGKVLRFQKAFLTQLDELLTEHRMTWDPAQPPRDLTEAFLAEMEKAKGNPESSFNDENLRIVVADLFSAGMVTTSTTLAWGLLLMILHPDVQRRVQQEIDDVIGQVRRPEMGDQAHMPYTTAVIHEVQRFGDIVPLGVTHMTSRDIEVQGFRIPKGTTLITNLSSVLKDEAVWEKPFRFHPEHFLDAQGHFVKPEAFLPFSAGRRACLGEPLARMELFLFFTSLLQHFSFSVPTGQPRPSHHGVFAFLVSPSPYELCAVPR
Regarding `O=C(c1cc2sccc2n1Cc1ccccc1)N1CCN(c2nc3ccccc3s2)CC1`, the “activity, negative = inhibition” value was -20.2%.
The same measure, in the same setting: with `Cc1cc(N(CN2CCCC2=O)C(=O)c2ccc(F)cc2)no1` the figure was 4.83%; with `COc1ccc(COc2ccsc2C(=O)Nc2ccc(Cl)c(Cl)c2)cc1`, -13.6%; with `O=C1/C(=N\O)Cc2ccccc21`, -23.1%.
On to `C[C@@]12CCC(=O)C=C1CC[C@H]1[C@H]3CC[C@](O)(C(=O)CO)[C@]3(C)CC(=O)[C@@H]12`, for which the AC50 entry is “inactive”.
Take `COc1ccc(C[C@@H]2C(=O)N[C@H](C)C(=O)N(C)[C@@H]3Cc4ccc(cc4)Oc4cc(ccc4O)C[C@H](C(=O)N[C@@H](C)C(=O)N[C@H](C)C(=O)N2C)N(C)C3=O)cc1`: the activity, negative = inhibition was -5.02% [at 11.4 µM].
On the same count and under the same terms, to `CC(C)=CCc1c2c(c3occ(-c4ccc(O)c(O)c4)c(=O)c3c1O)C=CC(C)(C)O2` belongs -0.0819% [at 11.4 µM].
As to `O=C(O)CC(c1cccc2ccccc12)n1cccc1` (centres undefined), the “activity, negative = inhibition” value is 29.7%.
The same measure, in the same setting: with `Cn1c(=O)c2[nH]c(CCCCc3nc4c([nH]3)c(=O)n(C)c(=S)n4C)nc2n(C)c1=S` the figure was -8.04% [at 11.4 µM]; with `COc1ccc(-n2c(=O)c(-c3ccc(F)c(F)c3)nc3cncnc32)cc1`, -5.32%.
Same read-out and setting: to `O=C(NNC(=O)C1CC(c2cccnc2)=NO1)Nc1cccc(F)c1` (centres undefined) belongs -21.5%.
Still for that read-out and setting: with `Cc1ccccc1CNc1ncnc2c1ncn2[C@@H]1O[C@@H](CO)[C@H](O)[C@@H]1O` the figure was -5.35%.
Take `Cn1cccc1C(=O)N1CCC2(CCN(Cc3ccccc3)CC2)CC1`: the AC50 is 7.94 µM (active).
On the same count and under the same terms, to `CCOc1c(OC(C)=O)ccc(/C=C2\N=C(SCC)SC2=O)c1[N+](=O)[O-]` belongs 11.2 µM (active).
For the molecule `NC(=O)OCC(COC(N)=O)c1ccccc1`, the AC50 is 0.794 µM (active).
Regarding `Cc1ccc(CSc2nc3c(c(SCC(=O)O)n2)CCCC3)cc1`, the “activity, negative = inhibition” value is 22.3%.
With `CC(C)CN1CCCC2(CCN(C(=O)c3csnn3)CC2)C1`, the AC50 was 5.01 µM (active).
With `CO/N=C(\C(=O)N[C@@H]1C(=O)N2C(C(=O)[O-])=C(C[N+]3(C)CCCC3)CS[C@@H]12)c1csc(N)n1`, the “activity, negative = inhibition” value was 1.93% [at 25.6 µM].
The same measure, in the same setting: to `Cn1cccc1CC(=O)N/N=C\c1cccs1` belongs -23.7%; to `CCCCC(=O)NNC(=S)NC(=O)c1cccc([N+](=O)[O-])c1`, 7.81%.
On the same count and under the same terms, to `CCCn1c(=O)c2[nH]c(-c3ccccc3)nc2n(CCC)c1=O` belongs 2.98%; to `CC1(C)OC(=O)C(=CNc2cccc(O)c2)C(=O)O1`, 1.06%; to `CC(C)=CCc1c(C)nc2ccccc2c1C(=O)O`, 42.4%.
As to `COc1cc(OC)c(C2C(C(=O)O)c3ccccc3C(=O)N2C)cc1OC` (centres undefined), the “activity, negative = inhibition” value was 23.1%.
Turning to `CCOC(=O)CNS(=O)(=O)c1cc(-c2nn(C)c(=O)c3ccccc23)ccc1C`, the “activity, negative = inhibition” value was -17%.
With `N#CCCn1c(=O)cnc2cnc(N3CCOCC3)nc21`, the “activity, negative = inhibition” value is 2.85%.
`CCCCCc1nnc(NC(=O)C(=O)OCC)s1`: the “activity, negative = inhibition” value is 12.7%.
On the same count and under the same terms, to `CC(C)OCCCN1C(=O)c2ccccc2C1C(=O)NC1CCCCC1` (centres undefined) belongs -15.4%.
On to `CN(C)CC(C)(C)CN1c2ccccc2Sc2ccccc21`, for which the concentration at half-maximal activity (AC50) was 0.2 µM (active).
Still for that read-out and setting: to `CN(C)CC/C=C1\c2ccccc2COc2ccccc21` belongs 15.8 µM (active) and 3.16 µM (active) and 3.98 µM (active).
For the molecule `O=[N+]([O-])c1cccc2cn[nH]c12`, the “activity, negative = inhibition” value was 10.6%.
Consider `O=C1C2CCCN2C(c2ccccc2F)N1c1ccc(Cl)cc1` (centres undefined), for which the “activity, negative = inhibition” value is -25.3%.
`CCNc1ncc2nc(-c3ccc(Cl)cc3)c(=O)n(C3CC3)c2n1`: the “activity, negative = inhibition” value is -1.85%.
On to `CSc1nc(NC2CCCC2)c([N+](=O)[O-])c(NC2CCCC2)n1`, for which the “activity, negative = inhibition” value is -4.38%.
Turning to `C=C1c2cccc(O)c2C(O)=C2C(=O)[C@@]3(O)C(O)=C(C(N)=O)C(=O)[C@@H](N(C)C)[C@@H]3[C@@H](O)[C@H]12`, the activity, negative = inhibition is 1.57% [at 25.6 µM].
The same measure, in the same setting: with `CN1CCCCC1=NCCCn1cnc2c1c(=O)n(C)c(=O)n2C` the figure was 5.89%; with `O=C(O)c1cccnc1SCC(=O)N1CCCCCC1`, 4.75%; with `O=c1cc(N2CCC(Cc3ccccc3)CC2)[nH]c(=O)n1C1CCCCC1`, -6.84%.
In the case of `N[C@@H](CS(=O)O)C(=O)O`, the “activity, negative = inhibition” value is 10.8%.
Still for that read-out and setting: with `O=C(Cn1nnc(-c2ccccc2)n1)OCc1ccccc1` the figure was -13.4%; with `N#CCCn1c(=O)c(-c2cc(F)cc(F)c2)nc2cnc(Nc3ccccc3)nc21`, 1.97%.
On to `C[C@]1(OC(=O)/C=C\c2ccccc2)C[C@@H](O)[C@@]2(O)C=CO[C@@H](O[C@H]3O[C@@H](CO)[C@@H](O)[C@@H](O)[C@@H]3O)[C@H]21`, for which the activity, negative = inhibition is -1.82% [at 25.6 µM].
With `CN(Cc1ccco1)c1ncnc2ccc(-c3ccccc3C(F)(F)F)cc12`, the AC50 is 10 µM (active).
Take `COCC(=O)N1CCC[C@@]2(CCN(C(c3ccccc3)c3ccccc3)C2)C1`: the half-maximal activity concentration (AC50) was 6.31 µM (active).

The record behind these values is PubChem BioAssay AID1851 (National Center for Advancing Translational Sciences (NCATS), 2009).
